From PubChem BioAssay (NCATS) come the findings set out here.

The target of assay [1] is Ubiquitin carboxyl-terminal hydrolase 2 (Homo sapiens) (UniProt O75604). The assay can be described thus: qHTS for Inhibitors of Ubiquitin-specific Protease USP2a Using CHOP2 as the Reporter: K484 Substrate (AID 652173).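 Note: cleavage of internally quenched K48 di-ubiquitin substrate measured as rising fluorescence over time; potency is the fitted concentration of half-maximal effect; nearly all actives have a fitted effect of over 70% in size.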 To be noted: USP2 cleavage of DiUb K48 IQF substrate, fluorescence; series mostly up to 57.5 µM. An outline of the steps:
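USP2 (dispensed at 5 nM) was pinned with compounds, then DiUb K48 internally quenched fluorescent substrate (dispensed at 100 nM) was added. The buffer was 20 mM Tris pH 8, 2 mM beta-mercaptoethanol and 0.05% CHAPS. Cleavage was read kinetically as rising fluorescence, Ex 525/Em 598.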
For orientation: Quantitative high-throughput screening tests each substance at several concentrations.

Assay [2] addresses Calcium and integrin-binding protein 1 (Homo sapiens) (UniProt Q99828). The experiment in a line: Primary qHTS for Identification of Calcium Integrin Binding Protein 1 (CIB1) Competitor (AID 1508620).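 Note: GST tagged CIB1 binding a fluorescein labelled alphaIIb integrin peptide tracer; top concentration of the series differs between compounds; % is set by controls: 0 for no effect and ±100 for the full control effect.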 The conditions noted are these: CIB1-GST / FITC-alphaIIb peptide fluorescence polarization; series mostly up to 114 µM. An outline of the steps:
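Fluorescence polarization competition: GST-tagged CIB1 (1 uM final) preincubated with compound 15 min at room temperature, then FITC-labelled alphaIIb peptide (100 nM final) added. After 15 min at room temperature, polarization read at Ex 480/Em 540.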

A short description of assay [3]: qHTS profiling of the MIPE4 collection as inhibitors of Plasmodium falciparum (3D7) proliferation (AID 743344; call rule not given here;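 note: scaled between DMSO vehicle wells and 0.29 µM artemisinin as full inhibition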). To be noted: P. falciparum 3D7 in erythrocytes, SYBR Green DNA fluorescence, 72 h; at 28.5 µM (top of the series). An outline of the steps: (§1)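 Erythrocytes infected with P. falciparum (0.3% parasitemia, 2.5% hematocrit) incubated with compounds 72 h at 37 C, 5% CO2. Lysis with saponin/Triton buffer containing SYBR Green I, overnight at room temperature in the dark; DNA fluorescence (485/535 nm) normalised to 0.29 uM artemisinin and DMSO.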

Assay [4] in a line: qHTS profiling of the MIPE4 collection as inhibitors of Plasmodium falciparum (DD2) proliferation (AID 743345; call rule not given here). To be noted: P. falciparum Dd2 in erythrocytes, SYBR Green DNA, 72 h; at 28.5 µM (top of the series). An outline of the steps:
as §1

The nature of assay [5]: qHTS profiling of the MIPE4 collection as inhibitors of Plasmodium falciparum (DD2) proliferation (Rep 2) (AID 743346; call rule not given here). The conditions noted are these: P. falciparum Dd2 in erythrocytes, SYBR Green DNA, 72 h; at 28.5 µM (top of the series). An outline of the steps: as §1
The nature of assay [6]: qHTS profiling of the MIPE4 collection as inhibitors of Plasmodium falciparum (HB3) proliferation (AID 743347; call rule not given here;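 note: plate controls were DMSO vehicle wells for no effect and artemisinin wells for full effect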). The conditions noted are these: P. falciparum HB3 in erythrocytes, SYBR Green DNA, 72 h; at 28.5 µM (top of the series). The gist of the method:
as §1

The nature of assay [7]: Counterscreen qHTS for small molecule stabilizers of the endoplasmic reticulum resident proteome: GLuc-NoTag assay (AID 1508627).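 Note: 0% = thapsigargin alone and -100% = DMSO vehicle control.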 To be noted: Gaussia luciferase NoTag secretion counterscreen, luminescence, thapsigargin 100 nM for final 4 h; series mostly up to 76.4 µM. An outline of the steps:
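SH-SY5Y cells stably expressing constitutively secreted GLuc without SERCaMP tag, exposed to compound for 19 hr, then to 100 nM thapsigargin for 4 hr at 37C. Medium luciferase was read by coelenterazine luminescence without lysis.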
Background: The purpose of a counterscreen is to sort out artefacts and off-target activity.

Assay [8] in a line: Confirmatory qHTS for small molecule stabilizers of the endoplasmic reticulum resident proteome: Secreted ER Calcium Modulated Protein (SERCaMP) assay (AID 1508628). Note: % is set by controls: 0 for no effect and ±100 for the full control effect; nearly all actives have a fitted effect of over 40% in size. To be noted: SERCaMP secreted luciferase ER calcium/proteostasis reporter; series mostly up to 76.3 µM. The gist of the method: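 SH-SY5Y cells stably expressing GLuc-SERCaMP, treated 16 h with compound (primary 1.53, 7.67, 38.3 uM; confirmation 11 concentrations, up to 76.6 uM), then 100 nM thapsigargin for 4 h. Secreted Gaussia luciferase in medium read by coelenterazine luminescence.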

Assay [9] has as its target DNA polymerase kappa (Homo sapiens) (UniProt Q9UBT6). The assay can be described thus: qHTS for Inhibitors of Polymerase Kappa: Confirmatory Assay for Cherry-picked Compounds (AID 720501). Note: potency is the fitted concentration of half-maximal effect. To be noted: purified Pol-kappa, fluorescent strand-displacement substrate. An outline of the steps: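 10 nM human Pol-kappa was preincubated with compound 15 min at room temperature, then 50 nM (final) primer/template substrate with TAMRA-labeled reporter strand and BHQ-2-labeled template added. Fluorescence (Ex 525, Em 598 nm) read at 0 and 10 min.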

Assay [10] can be described thus: Cell Viability qHTS for small molecule stabilizers of the endoplasmic reticulum resident proteome (AID 1508629).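 Note: human SH-SY5Y neuroblastoma cells carrying the GLuc-SERCaMP reporter; compound exposure about 46 h in total before the viability read; % is set by controls: 0 for no effect and ±100 for the full control effect.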 To be noted: cell viability counter-screen, 100 nM thapsigargin for final 4 h.
A short description of assay [11]: qHTS profiling for inhibitors of Plasmodium falciparum (3D7) proliferation (AID 743322).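 Note: infected erythrocytes exposed to compound for 72 h before lysis; 100% = DMSO vehicle wells and 0% = 0.29 µM artemisinin.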 The conditions noted are these: P. falciparum 3D7 proliferation; at 28.7 µM (top of the series). An outline of the steps: as §1
Assay [12] can be described thus: qHTS profiling for inhibitors of Plasmodium falciparum (HB3) proliferation (AID 743324).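 Note: 100% = DMSO vehicle wells and 0% = artemisinin-treated control wells.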 To be noted: Plasmodium falciparum HB3 blood-stage proliferation; at 28.7 µM (top of the series). An outline of the steps: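 P. falciparum HB3 grown in erythrocytes (0.3% parasitemia, 2.5% hematocrit final) with compound for 72 h at 37 C, 5% CO2. Parasite DNA detected by SYBR Green after saponin/triton lysis overnight; normalized to 0.29 uM artemisinin and DMSO.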

Records with an inconclusive call do not appear. The list shows a part of the results. Activity calls are given as the source filed them. Unless noted, calls come from the whole dose curve; as a rule, active = well fitted curve in the direction sought with a large enough effect; inconclusive = small, poorly fitted or top-dose-only effect, or another doubt; inactive = no such curve, though single readings can be large; an effect the other way counts as inactive or inconclusive.

Chain of Calcium and integrin-binding protein 1 (Homo sapiens) (Q99828 whole entry, looked up): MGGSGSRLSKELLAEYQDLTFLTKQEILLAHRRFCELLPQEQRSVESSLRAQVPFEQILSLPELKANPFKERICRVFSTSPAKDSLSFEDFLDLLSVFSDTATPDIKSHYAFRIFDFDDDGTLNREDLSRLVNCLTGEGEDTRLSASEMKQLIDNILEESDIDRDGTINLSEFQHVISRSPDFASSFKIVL
Chain of Ubiquitin carboxyl-terminal hydrolase 2 (Homo sapiens) (O75604 whole entry, looked up): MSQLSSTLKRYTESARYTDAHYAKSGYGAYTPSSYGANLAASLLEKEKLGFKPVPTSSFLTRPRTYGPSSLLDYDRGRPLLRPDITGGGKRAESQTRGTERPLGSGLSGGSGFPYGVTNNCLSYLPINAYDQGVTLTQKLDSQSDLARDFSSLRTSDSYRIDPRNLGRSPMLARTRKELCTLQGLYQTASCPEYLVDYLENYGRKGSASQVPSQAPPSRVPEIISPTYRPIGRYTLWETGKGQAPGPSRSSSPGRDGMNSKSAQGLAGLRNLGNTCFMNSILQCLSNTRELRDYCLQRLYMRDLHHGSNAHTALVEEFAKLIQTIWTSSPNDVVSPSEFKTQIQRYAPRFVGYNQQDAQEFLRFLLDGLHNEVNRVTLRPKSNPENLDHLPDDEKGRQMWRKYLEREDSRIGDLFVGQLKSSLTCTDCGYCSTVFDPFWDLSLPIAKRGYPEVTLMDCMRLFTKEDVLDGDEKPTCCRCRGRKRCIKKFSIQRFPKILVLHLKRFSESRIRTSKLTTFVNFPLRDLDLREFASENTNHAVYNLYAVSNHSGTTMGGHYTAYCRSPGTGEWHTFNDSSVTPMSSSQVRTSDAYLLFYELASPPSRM
Chain of DNA polymerase kappa (Homo sapiens) (Q9UBT6 whole entry, looked up): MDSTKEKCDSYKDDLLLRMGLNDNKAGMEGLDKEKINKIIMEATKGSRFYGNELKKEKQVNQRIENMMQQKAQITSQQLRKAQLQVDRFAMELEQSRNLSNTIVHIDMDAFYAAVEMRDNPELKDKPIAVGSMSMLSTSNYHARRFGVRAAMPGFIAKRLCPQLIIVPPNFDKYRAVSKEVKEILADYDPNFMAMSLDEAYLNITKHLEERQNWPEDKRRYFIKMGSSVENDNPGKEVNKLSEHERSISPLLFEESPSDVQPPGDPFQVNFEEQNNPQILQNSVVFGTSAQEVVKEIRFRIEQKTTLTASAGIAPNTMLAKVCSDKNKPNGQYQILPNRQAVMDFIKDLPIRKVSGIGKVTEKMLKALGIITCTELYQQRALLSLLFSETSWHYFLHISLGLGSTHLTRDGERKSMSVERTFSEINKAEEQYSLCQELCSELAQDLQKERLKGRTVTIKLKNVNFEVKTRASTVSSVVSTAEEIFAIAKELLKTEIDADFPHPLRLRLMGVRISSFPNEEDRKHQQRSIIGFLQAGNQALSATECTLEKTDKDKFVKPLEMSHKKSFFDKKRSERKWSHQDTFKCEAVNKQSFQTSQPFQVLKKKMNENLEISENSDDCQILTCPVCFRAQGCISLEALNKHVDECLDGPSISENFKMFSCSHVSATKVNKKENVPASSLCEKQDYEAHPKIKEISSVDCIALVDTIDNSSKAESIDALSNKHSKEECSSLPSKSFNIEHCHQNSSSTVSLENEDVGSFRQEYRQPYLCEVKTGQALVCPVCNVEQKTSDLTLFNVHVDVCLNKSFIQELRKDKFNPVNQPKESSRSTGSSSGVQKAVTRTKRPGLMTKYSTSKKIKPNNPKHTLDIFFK

As to `CC(C)Oc1ccccc1C(=O)Nc1nc(-c2ccccc2)cs1`, in assay [1], the Potency was 17.2 µM (active). Further, in assay [2], the Potency result was “inactive”.

The molecule `CC(C)(C)OC(=O)N[C@@H](Cc1ccc(OS(=O)(=O)c2cccc3cnccc23)cc1)C(=O)N1CCCN(C(=O)OC(C)(C)C)CC1` registered a parasite growth, % of DMSO control in assay [3] of 5.32%. Moreover, the parasite growth remaining, % of DMSO control (lower = more inhibition) in assay [4] is 7.99%. In assay [5], the parasite growth, % of control (lower = inhibition) worked out at 34.3%. The molecule also yielded a growth, % of control in [6] of 7.55%. In assay [2], the Potency result was “inactive”.

In the case of `COc1cccc(CN2CCN(C(=O)c3ccc(-c4ccccc4)cc3)CC2)c1`, the Potency entry in assay [7] and in [8] was “inactive” each time.

Take `CC(C)(C)OC(=O)N[C@@H](Cc1ccc(O[S+](=O)([O-])c2cccc3cnccc23)cc1)C(=O)N1CCN(Cc2ccccc2)CC1`: in assay [3], the parasite growth, % of DMSO control was determined as 5.32%. Moreover, the parasite growth remaining, % of DMSO control (lower = more inhibition) in [4] was found to be 7.86%. The parasite growth, % of control (lower = inhibition) in assay [5] turned out to be 22.5%. In assay [6], this molecule displayed a growth, % of control of 10.3%. For the same molecule, the Potency entry in [2] is “inactive”.

`COc1ccc(C2=Nn3c(nnc3-c3ccccc3OC)SC2)cc1OC1CCCC1`: in [9], the Potency is 4.23 µM (active). The Potency result in assay [2] is “inactive”.

Regarding `Cc1ccc(-n2c(C)cc(/C=N/NC(=O)c3ccncc3)c2C)cc1C`, the Potency entry in assay [7] and in [8] was “inactive” in each case. Moreover, the max response in assay [10] is 2.93% (inactive).

Take `O=C(NCCN1CCCC1)[C@H](Cc1ccc(OS(=O)(=O)c2cccc3cnccc23)cc1)NS(=O)(=O)c1cccc2cnccc12`: the remaining parasite growth % (stronger effect = lower value) in [11] came to 0.578%. Also, the remaining proliferation (% of control), lower = more inhibition in assay [12] is 1.37%. Besides, in assay [2], the Potency entry was “inactive”.

On to `COc1c2c(c(C(=O)/C=C/C(C)=C/c3ccccc3)c3c1OCO3)CCN(C)C2`, for which, in assay [7], the Potency entry is “inactive”.

For `CC(C)(C)OC(=O)N[C@@H](Cc1ccc(O[S+](=O)([O-])c2cccnc2)cc1)C(=O)N1CCN(c2ccccc2)CC1`, the remaining parasite growth % (stronger effect = lower value) in assay [11] was -0.793%. Besides, in assay [12], the remaining proliferation (% of control), lower = more inhibition is -0.169%. The Potency entry in assay [2] was “inactive”.

On to `O=C(Nc1nc(-c2ccccc2)cs1)c1ccccc1Cl`, for which the Potency in assay [1] is 13.7 µM (active). Also, the Potency result in assay [2] was “inactive”.

With `N[C@@H](Cc1ccc(O[S+](=O)([O-])c2cccc3cccnc23)cc1)C(=O)N1CCN(c2ccccc2)CC1`, the remaining parasite growth % (stronger effect = lower value) in [11] was found to be 0.473%. The remaining proliferation (% of control), lower = more inhibition in [12] was determined as 0.538%. Besides, the Potency result in assay [2] was “inactive”.

As for `CN1CCN(C(=O)[C@H](Cc2ccc(O[S+](=O)([O-])c3cccc4cnccc34)cc2)N[S+](=O)([O-])c2cccc3cnccc23)CC1`, the remaining parasite growth % (stronger effect = lower value) in [11] is 10.3%. For the same molecule, the remaining proliferation (% of control), lower = more inhibition in assay [12] was 5.8%. In addition, the Potency entry in assay [2] was “inactive”.
